Consider 22 targets from the supplement of paper PMC10849652.

The full data set covers some 7,900 targets. This sample favours those with a hit. About 0.6% of all pairs of compound and target were hits.

Sequence of UniProt Q14693 (Q14693 whole entry, looked up): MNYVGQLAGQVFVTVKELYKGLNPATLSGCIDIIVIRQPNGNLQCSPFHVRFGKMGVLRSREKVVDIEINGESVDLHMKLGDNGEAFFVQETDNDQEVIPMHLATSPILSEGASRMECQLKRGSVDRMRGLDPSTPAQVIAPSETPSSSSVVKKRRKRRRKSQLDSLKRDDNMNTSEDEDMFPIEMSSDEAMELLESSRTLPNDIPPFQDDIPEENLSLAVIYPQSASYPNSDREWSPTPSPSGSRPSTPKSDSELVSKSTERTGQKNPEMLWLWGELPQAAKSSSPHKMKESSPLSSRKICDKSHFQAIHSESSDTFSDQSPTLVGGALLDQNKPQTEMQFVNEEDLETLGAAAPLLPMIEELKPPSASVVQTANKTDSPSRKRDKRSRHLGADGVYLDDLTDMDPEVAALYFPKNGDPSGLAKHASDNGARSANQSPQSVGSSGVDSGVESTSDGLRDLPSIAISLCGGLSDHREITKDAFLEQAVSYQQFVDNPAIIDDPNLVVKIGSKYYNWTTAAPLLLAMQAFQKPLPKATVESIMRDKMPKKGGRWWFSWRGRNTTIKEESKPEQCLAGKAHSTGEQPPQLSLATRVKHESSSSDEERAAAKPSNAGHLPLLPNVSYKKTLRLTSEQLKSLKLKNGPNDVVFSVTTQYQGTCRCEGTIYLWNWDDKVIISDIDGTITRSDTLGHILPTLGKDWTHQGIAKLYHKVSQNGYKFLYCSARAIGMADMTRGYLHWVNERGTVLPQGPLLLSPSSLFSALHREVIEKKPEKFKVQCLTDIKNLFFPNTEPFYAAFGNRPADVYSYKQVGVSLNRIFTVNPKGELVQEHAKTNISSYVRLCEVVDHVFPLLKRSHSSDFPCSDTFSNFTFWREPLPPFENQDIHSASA
Sequence of UniProt Q96AQ8 (Q96AQ8 whole entry, looked up): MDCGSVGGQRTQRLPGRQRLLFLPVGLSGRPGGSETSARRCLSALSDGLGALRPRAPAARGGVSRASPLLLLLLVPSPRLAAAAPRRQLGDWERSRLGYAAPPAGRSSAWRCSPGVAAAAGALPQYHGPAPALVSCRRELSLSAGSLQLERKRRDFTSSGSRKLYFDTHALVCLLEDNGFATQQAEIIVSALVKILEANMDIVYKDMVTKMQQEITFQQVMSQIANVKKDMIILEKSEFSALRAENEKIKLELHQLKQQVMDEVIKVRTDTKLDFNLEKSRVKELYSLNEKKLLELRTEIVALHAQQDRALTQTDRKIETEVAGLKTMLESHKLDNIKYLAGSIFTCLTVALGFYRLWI
Sequence of UniProt Q8NC56 (Q8NC56 whole entry, looked up): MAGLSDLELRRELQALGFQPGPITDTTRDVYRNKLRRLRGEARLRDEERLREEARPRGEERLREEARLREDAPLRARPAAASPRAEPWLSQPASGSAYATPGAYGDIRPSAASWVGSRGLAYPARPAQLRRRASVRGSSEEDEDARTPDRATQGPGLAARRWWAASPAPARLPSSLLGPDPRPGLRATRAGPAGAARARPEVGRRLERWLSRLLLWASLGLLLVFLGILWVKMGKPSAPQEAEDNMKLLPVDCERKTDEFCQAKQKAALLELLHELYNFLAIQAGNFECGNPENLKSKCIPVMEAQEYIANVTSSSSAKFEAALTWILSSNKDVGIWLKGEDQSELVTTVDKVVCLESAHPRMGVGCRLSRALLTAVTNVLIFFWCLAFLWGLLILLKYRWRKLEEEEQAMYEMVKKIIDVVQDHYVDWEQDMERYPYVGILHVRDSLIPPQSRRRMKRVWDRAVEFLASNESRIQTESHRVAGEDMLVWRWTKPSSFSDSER
Sequence of UniProt Q9NQG6 (Q9NQG6 whole entry, looked up): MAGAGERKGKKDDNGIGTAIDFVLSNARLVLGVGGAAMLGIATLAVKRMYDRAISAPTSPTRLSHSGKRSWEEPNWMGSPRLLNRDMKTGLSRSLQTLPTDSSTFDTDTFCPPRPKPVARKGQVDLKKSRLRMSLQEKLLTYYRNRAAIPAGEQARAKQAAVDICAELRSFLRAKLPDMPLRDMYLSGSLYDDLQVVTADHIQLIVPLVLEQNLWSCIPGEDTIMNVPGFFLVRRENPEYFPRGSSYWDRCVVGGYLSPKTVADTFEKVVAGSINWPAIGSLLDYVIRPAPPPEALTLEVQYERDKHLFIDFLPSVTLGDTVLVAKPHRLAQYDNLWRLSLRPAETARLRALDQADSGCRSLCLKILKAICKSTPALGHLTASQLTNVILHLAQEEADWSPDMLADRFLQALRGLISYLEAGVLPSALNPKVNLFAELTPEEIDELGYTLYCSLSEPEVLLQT
Sequence of UniProt Q92615 (Q92615 whole entry, looked up): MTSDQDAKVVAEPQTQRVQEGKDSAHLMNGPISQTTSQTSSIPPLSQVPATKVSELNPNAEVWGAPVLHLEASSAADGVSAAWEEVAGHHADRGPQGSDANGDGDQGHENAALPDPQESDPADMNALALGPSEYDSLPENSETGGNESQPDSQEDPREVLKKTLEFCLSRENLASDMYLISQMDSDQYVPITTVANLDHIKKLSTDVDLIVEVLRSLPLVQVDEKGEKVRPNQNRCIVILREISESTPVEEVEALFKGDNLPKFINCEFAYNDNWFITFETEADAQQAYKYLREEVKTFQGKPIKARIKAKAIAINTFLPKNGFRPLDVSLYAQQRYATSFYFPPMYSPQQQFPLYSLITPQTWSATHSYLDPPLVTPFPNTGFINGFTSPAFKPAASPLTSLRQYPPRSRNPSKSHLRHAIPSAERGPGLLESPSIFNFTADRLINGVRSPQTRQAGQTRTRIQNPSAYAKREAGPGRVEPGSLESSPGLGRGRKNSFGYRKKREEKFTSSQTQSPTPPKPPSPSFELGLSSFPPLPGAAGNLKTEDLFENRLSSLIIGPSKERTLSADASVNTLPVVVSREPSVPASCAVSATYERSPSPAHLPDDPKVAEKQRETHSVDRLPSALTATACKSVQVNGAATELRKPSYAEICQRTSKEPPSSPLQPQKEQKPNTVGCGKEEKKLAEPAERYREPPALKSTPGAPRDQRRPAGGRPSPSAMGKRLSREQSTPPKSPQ
Sequence of UniProt Q96GA3 (Q96GA3 whole entry, looked up): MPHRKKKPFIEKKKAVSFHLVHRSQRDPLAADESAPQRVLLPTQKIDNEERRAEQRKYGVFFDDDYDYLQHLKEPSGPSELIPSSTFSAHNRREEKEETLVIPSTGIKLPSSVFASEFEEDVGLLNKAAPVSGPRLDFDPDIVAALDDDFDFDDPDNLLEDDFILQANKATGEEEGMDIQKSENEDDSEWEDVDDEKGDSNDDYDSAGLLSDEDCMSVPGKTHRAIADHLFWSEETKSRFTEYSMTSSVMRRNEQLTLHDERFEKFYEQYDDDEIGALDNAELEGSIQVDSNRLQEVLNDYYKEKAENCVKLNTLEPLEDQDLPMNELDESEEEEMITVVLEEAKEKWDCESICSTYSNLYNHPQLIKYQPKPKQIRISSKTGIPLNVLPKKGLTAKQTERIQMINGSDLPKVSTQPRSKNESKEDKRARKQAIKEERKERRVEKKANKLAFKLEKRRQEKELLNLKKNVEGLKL
Sequence of UniProt Q9H6V9 (Q9H6V9 whole entry, looked up): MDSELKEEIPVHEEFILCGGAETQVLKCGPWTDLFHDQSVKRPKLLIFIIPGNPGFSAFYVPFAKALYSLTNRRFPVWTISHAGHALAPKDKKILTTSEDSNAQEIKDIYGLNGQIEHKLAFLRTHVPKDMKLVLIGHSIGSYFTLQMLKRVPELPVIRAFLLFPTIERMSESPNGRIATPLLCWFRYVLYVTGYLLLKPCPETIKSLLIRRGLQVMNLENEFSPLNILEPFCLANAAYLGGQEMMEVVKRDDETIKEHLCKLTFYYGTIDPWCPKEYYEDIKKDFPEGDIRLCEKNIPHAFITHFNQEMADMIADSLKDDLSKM
Sequence of UniProt P49137 (P49137 whole entry, looked up): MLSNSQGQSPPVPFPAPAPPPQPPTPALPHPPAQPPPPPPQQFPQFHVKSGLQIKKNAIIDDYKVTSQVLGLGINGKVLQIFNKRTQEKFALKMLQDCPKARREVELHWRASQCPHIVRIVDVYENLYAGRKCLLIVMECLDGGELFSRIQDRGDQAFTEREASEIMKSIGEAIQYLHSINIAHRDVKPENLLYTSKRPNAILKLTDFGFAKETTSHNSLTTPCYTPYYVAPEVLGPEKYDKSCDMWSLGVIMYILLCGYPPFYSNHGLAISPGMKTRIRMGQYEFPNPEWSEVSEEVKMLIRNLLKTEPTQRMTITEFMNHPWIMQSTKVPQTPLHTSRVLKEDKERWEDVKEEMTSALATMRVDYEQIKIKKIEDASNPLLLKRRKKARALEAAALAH
Sequence of UniProt Q8IWA4 (Q8IWA4 whole entry, looked up): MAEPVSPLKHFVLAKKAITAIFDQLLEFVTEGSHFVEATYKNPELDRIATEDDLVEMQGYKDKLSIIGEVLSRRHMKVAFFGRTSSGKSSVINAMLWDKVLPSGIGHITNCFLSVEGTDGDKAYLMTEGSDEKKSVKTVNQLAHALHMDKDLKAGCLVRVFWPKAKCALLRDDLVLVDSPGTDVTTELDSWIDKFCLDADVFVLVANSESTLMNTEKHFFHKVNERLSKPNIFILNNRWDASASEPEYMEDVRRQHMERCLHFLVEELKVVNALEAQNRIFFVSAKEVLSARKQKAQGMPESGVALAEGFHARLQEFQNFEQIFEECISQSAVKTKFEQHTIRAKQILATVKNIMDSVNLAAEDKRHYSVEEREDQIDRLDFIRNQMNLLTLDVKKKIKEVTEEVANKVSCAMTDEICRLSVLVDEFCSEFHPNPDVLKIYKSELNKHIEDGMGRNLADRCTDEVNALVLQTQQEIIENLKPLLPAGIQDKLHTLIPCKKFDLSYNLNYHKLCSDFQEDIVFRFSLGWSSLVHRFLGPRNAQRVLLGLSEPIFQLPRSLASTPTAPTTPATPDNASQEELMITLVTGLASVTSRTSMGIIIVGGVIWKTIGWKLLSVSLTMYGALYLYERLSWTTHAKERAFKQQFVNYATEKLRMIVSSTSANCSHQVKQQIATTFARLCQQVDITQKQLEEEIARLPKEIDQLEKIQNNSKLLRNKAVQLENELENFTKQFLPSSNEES

Compound in the assay: Cc1cc(SCc2sc(-c3ccc(C(F)(F)F)cc3)nc2C)ccc1OCC(=O)O
Kind of assay: log2 fold change, soluble protein after heating vs DMSO (PISA); higher = thermal stabilisation; K562 cells, 10 uM, 30 min; active = over 0.2 and 3.5 SD of the protein, either way, in both replicates (recomputed). Summed up: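 For each measurement, 10 μM compound was applied for 30 min to K562 cells at 2×10^6 cells/mL. Aliquots were heated for 3 min across 48°C-58°C, pooled, and extracted in PBS with 0.5% NP-40 at 4°C; the supernatant after 21,000xg for 90 min was soluble protein. This was quantified by TMTpro 16plex LC-MS/MS with channel sums equalised, and thermal stability was reported relative to control samples from duplicates, on a log2 fold-change scale.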
For MIEF1 (UniProt Q9NQG6), the log2 fold change is 0.065 (inactive). The result for LDAH isoform 2 (UniProt Q9H6V9) reads 0.204 (inactive).

For the target MAPKAPK2 (UniProt P49137), the log2 fold change was 0.006 (inactive).

With LIAS (UniProt O43766), the log2 fold change was -0.08 (inactive). Next, MFSD5 isoform 2 (UniProt Q6N075): -0.004 (inactive). The result for LARP4B (UniProt Q92615) reads 0.065 (inactive).

Regarding LAMP2 (UniProt P13473), the log2 fold change is -0.062 (inactive). The result for MAGEC2 (UniProt Q9UBF1) reads -0.036 (inactive); that for IGFBP4 (UniProt P22692), -0.007 (inactive). For ILF3 isoform 7 (UniProt Q12906), the log2 fold change was -0.001 (inactive). Next, LTV1 (UniProt Q96GA3): 0.009 (inactive); MICU2 (UniProt Q8IYU8): 0.035 (inactive).

For the target MCUR1 (UniProt Q96AQ8), the log2 fold change was -0.017 (inactive). Next, KDM1A isoform 2 (UniProt O60341): 0.061 (inactive); LEMD2 (UniProt Q8NC56): 0.109 (inactive). Next, LRRFIP1 (UniProt Q32MZ4): -0.059 (inactive).

For LPIN1 isoform 7 (UniProt Q14693), the log2 fold change is -0.043 (inactive). The result for MFN1 (UniProt Q8IWA4) reads 0.039 (inactive). Take KIF1B isoform 4 (UniProt O60333): the log2 fold change is 0.052 (inactive). MFGE8 (UniProt Q08431): the log2 fold change is 0.057 (inactive). The result for MCCC2 (UniProt Q9HCC0) reads -0.022 (inactive); that for MICU1 isoform 3 (UniProt Q9BPX6), 0.021 (inactive).
